# Assay results reported in publication PMC5540273 (PLoS ONE, 2017).
# What was measured:
# Settings in all cases: concentration: 1 μM, replicates: in singlicate; n = 1
# EPHA3 = tested on: EPHA3
# EPHA4 = tested on: EPHA4
# EPHA5 = tested on: EPHA5
# EPHA6 = tested on: EPHA6
# EPHA7 = tested on: EPHA7
# EPHA8 = tested on: EPHA8
# EPHB1 = tested on: EPHB1
# EPHB2 = tested on: EPHB2
# EPHB3 = tested on: EPHB3
# EPHB4 = tested on: EPHB4
# EPHB6 = tested on: EPHB6
# ERBB2 = tested on: ERBB2
# ERBB3 = tested on: ERBB3
# ERBB4 = tested on: ERBB4
# ERK1 = tested on: T1, ERK1
# T1 construct: gene MAPK3
# ERK2 = tested on: T2, ERK2
# T2 construct: gene MAPK1
# ERK3 = tested on: T3, ERK3
# T3 construct: gene MAPK6
# ERK4 = tested on: T4, ERK4
# T4 construct: gene MAPK4
# ERK5 = tested on: T5, ERK5
# T5 construct: gene MAPK7
# ERK8 = tested on: T6, ERK8
# T6 construct: gene MAPK15
# 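Also: KINOMEscan kinase panel screen.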
Structure (SMILES),%Inh (EPHA3) [%],%Inh (EPHA4) [%],%Inh (EPHA5) [%],%Inh (EPHA6) [%],%Inh (EPHA7) [%],%Inh (EPHA8) [%],%Inh (EPHB1) [%],%Inh (EPHB2) [%],%Inh (EPHB3) [%],%Inh (EPHB4) [%],%Inh (EPHB6) [%],%Inh (ERBB2) [%],%Inh (ERBB3) [%],%Inh (ERBB4) [%],%Inh (ERK1) [%],%Inh (ERK2) [%],%Inh (ERK3) [%],%Inh (ERK4) [%],%Inh (ERK5) [%],%Inh (ERK8) [%]
COc1cc2c(cc1OCCN1CCN(C)CC1)ncc1c3ccc(C#N)cc3[nH]c21,18,1,0,0,0,0,10,0,2,0,53,43,4,29,0,12,0,10,22,0
Cn1ccc2ncnc(Oc3ccc(NC(=O)Nc4ccncc4)c(Cl)c3)c21,0,14,0,16,0,0,0,2,6,1,0,15,0,0,0,0,5,0,0,1
COc1ccc(Nc2nccc(N3CCC(NC(=O)Nc4cccc(C(C)=O)c4)C3)n2)cc1 (centres unmarked) [GSK1379731],0,6,0,0,0,9,0,0,9,5,0,14,0,5,0,0,7,0,0,25
CCc1ccnc(/C=C/c2n[nH]c3cc(Sc4ccccc4C(=O)NC)ccc23)c1,0,1,5,0,2,7,4,0,0,0,35,2,0,21,0,5,0,9,0,0
COCCNC(=O)c1ccc(-c2cc(C(=O)NC3CC3)cc(F)c2C)cc1 [GW868318],38,21,25,30,4,12,16,7,23,32,23,13,29,8,2,25,6,8,0,29
C[C@@H](Oc1cc(-n2cnc3ccc(NC(=O)NC(C)(C)C)cc32)sc1C(N)=O)c1ccccc1Cl [GSK346294],26,3,0,5,17,27,14,15,18,7,21,15,22,0,0,0,7,19,0,0
Cc1nnc(-c2ccc(C)c(-c3ccc(C(=O)Nc4ccc(NS(C)(=O)=O)cc4)cc3)c2)o1 [GW702865],8,0,0,0,0,3,6,10,0,5,10,33,20,8,10,0,0,0,0,0
N#Cc1ccc(-c2cc(-c3c[nH]nc3-c3ccccn3)ccn2)cc1 [GW693028],18,2,0,0,44,39,7,8,5,11,2,28,0,27,6,0,0,3,0,10
Cc1nnc(-c2ccc3occ(-c4ccc(C(C)O)cc4)c3c2)o1 (centres unmarked),0,30,0,52,3,0,9,15,12,13,15,0,9,0,0,0,15,10,7,31
CC(C)(C)n1cnc2c(N)ncnc21 [SKF-97359],0,0,0,0,0,7,0,0,0,0,0,37,17,22,0,0,10,15,4,8
